Measured values taken from PubChem BioAssay (Tox21).
Records with an inconclusive call do not appear. The source made the active and inactive calls. Unless noted, calls follow the shape of the dose curve; as a rule, active = well fitted curve in the direction sought with a large enough effect in the repeat runs; inconclusive = weak or mixed curves; inactive = no such curve, though single readings can be large; an effect the other way counts as inactive or inconclusive.

Columns and labels:
[1] = qHTS assay to test for compound auto fluorescence at 535 nm (green) in HEK293 cells (AID 720680)
[2] = qHTS assay to test for compound auto fluorescence at 460 nm (blue) in HEK293 cell free culture (AID 720681)
In short: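 Test compounds were pinned into cell-free culture medium (DMEM with 10% FBS) and fluorescence was read directly at Ex/Em 405/460 nm. Signals were expressed as fluorescence equivalents of triamterene, with DMSO vehicle as control.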

[3] = qHTS assay to test for compound auto fluorescence at 535 nm (green) in HEK293 cell free culture (AID 720682)
In short: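 Compounds were pin-transferred into cell-free DMEM with 10% FBS, and green fluorescence was read at excitation 485 nm and emission 535 nm. Intensities were expressed as fluorescein-equivalent values.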

[4] = qHTS assay to test for compound auto fluorescence at 590 nm (red) in HEK293 cell free culture (AID 720683)
In short: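 Tox21 10K library compounds were pinned into cell-free DMEM with 10% FBS and fluorescence was read at excitation 540 nm. Activity is expressed as Rose Bengal sodium equivalency.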

[5] = qHTS assay to test for compound auto fluorescence at 590 nm (red) in HepG2 cell free culture (AID 720684)
In short: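 Measured in medium alone (MEM containing 10% FBS) following pintool addition of compound; emission at 590 nm with 540 nm excitation, referenced to Rose Bengal sodium.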

[6] = qHTS assay to test for compound auto fluorescence at 460 nm (blue) in HepG2 cell free culture (AID 720685)
In short: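 Compound (23 nL) or DMSO pinned into cell-free MEM with 10% FBS; blue fluorescence read at 405/460 nm excitation/emission, expressed as auto-fluorescence equivalency to triamterene.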

[7] = qHTS assay to test for compound auto fluorescence at 535 nm (green) in HepG2 cell free culture (AID 720686)
[8] = qHTS assay to test for compound auto fluorescence at 460 nm (blue) in HepG2 cells (AID 720687)
In short: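 Cells (2,000/well in MEM with 10% FBS) attached overnight at 37 C, then were exposed to compound or DMSO for 1 hr at 37 C, 5% CO2. Fluorescence read at Ex/Em 405/460 nm, expressed as triamterene-equivalent signal.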

[9] = biological target: Glucocorticoid receptor (Homo sapiens) (UniProt P04150); test: qHTS assay to identify small molecule agonists of the glucocorticoid receptor (GR) signaling pathway (AID 720691; active = well fitted activation curve with a large enough effect in the signal ratio in the repeat runs, not every such curve was filed as active; the % refers to the signal ratio)
Chain of Glucocorticoid receptor (Homo sapiens) (P04150 whole entry, looked up): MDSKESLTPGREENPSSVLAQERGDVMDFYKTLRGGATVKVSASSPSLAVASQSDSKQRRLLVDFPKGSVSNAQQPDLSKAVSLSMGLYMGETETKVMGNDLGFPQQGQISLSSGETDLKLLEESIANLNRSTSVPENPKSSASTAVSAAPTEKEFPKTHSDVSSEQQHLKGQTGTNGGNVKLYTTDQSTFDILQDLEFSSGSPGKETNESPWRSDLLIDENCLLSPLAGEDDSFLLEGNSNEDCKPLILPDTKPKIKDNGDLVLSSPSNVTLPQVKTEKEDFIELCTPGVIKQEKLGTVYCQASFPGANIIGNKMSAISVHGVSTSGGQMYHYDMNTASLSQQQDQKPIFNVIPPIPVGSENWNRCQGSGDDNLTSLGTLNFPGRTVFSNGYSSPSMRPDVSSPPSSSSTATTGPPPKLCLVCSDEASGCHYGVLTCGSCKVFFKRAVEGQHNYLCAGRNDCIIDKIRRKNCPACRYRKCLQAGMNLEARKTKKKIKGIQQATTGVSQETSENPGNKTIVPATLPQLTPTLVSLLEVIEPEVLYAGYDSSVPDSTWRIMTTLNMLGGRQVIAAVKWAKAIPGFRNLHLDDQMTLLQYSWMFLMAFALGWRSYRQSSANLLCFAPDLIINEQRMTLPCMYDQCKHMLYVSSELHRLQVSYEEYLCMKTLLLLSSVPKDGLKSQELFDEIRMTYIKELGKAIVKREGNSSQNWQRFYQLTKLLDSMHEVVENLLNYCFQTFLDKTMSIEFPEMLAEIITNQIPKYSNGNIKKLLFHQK
In short: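 Fluorescence intensity from LiveBLAzer B/G FRET substrate (2 h, room temperature) reports beta-lactamase expression driven by the glucocorticoid response element in GR-bla HeLa cells after 18 h compound exposure at 37 C.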

[10] = biological target: Glucocorticoid receptor (Homo sapiens) (UniProt P04150); test: qHTS assay to identify small molecule antagonists of the glucocorticoid receptor (GR) signaling pathway (AID 720692; active = well fitted inhibition curve with a large enough effect in the signal ratio in the repeat runs, not every such curve was filed as active; the % refers to the signal ratio; also: potency is read from the fitted curve at half-maximal effect)
In short: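 HeLa GR-bla cells; cmpd + dex 5 nM final, 18 h 37 C; LiveBLAzer B/G FRET substrate 2 h RT; fluorescence intensity read. Antagonist mode, qHTS.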

[11] = qHTS assay to identify small molecule antagonists of the glucocorticoid receptor (GR) signaling pathway - cell viability counter screen (AID 720693); also: nearly all actives have a fitted effect of over 55% in size
[12] = qHTS assay for identifying genotoxic compounds that show differential cytotoxicity against isogenic chicken DT40 cell lines with known DNA damage response pathways - wild type cell line (AID 743012); also: nearly all actives have a fitted effect of over 60% in size; also: potency is read from the fitted curve at half-maximal effect
In short: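 Wild type DT40, 300 cells/well, ~0.5 h settle at 37 C/5% CO2; compounds in DMSO added by pintool; 40 h at 37 C/5% CO2; CellTiter-Glo, 30 min RT; luminescence.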

[13] = qHTS assay for identifying genotoxic compounds that show differential cytotoxicity against isogenic chicken DT40 cell lines with known DNA damage response pathways - Rev3 mutant cell line (AID 743014); also: nearly all actives have a fitted effect of over 55% in size; also: potency is read from the fitted curve at half-maximal effect
[14] = qHTS assay for identifying genotoxic compounds that show differential cytotoxicity against isogenic chicken DT40 cell lines with known DNA damage response pathways - Rad54/Ku70 mutant cell line (AID 743015); also: nearly all actives have a fitted effect of over 60% in size; also: potency is read from the fitted curve at half-maximal effect
[15] = qHTS assay to identify small molecule antagonists of the androgen receptor (AR) signaling pathway - cell viability counter screen (AID 743033; also: nearly all actives have a fitted effect of over 45% in size)
[16] = qHTS assay to identify small molecule antagonists of the androgen receptor (AR) signaling pathway using the MDA cell line - cell viability counter screen (AID 743041; also: nearly all actives have a fitted effect of over 45% in size)
In short: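 Viability counter screen run alongside the AR antagonist reporter: cells seeded 5 h before compound, R1881 added, 16 h incubation at 37C without CO2, fluorescent CellTiter-Fluor signal quantified.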

[17] = biological target: Androgen receptor (Homo sapiens) (UniProt P10275); test: qHTS assay to identify small molecule antagonists of the androgen receptor (AR) signaling pathway (AID 743035; active = well fitted inhibition curve with a large enough effect in the signal ratio in the repeat runs, not every such curve was filed as active; the % refers to the signal ratio)
Chain of Androgen receptor (Homo sapiens) (P10275 whole entry, looked up): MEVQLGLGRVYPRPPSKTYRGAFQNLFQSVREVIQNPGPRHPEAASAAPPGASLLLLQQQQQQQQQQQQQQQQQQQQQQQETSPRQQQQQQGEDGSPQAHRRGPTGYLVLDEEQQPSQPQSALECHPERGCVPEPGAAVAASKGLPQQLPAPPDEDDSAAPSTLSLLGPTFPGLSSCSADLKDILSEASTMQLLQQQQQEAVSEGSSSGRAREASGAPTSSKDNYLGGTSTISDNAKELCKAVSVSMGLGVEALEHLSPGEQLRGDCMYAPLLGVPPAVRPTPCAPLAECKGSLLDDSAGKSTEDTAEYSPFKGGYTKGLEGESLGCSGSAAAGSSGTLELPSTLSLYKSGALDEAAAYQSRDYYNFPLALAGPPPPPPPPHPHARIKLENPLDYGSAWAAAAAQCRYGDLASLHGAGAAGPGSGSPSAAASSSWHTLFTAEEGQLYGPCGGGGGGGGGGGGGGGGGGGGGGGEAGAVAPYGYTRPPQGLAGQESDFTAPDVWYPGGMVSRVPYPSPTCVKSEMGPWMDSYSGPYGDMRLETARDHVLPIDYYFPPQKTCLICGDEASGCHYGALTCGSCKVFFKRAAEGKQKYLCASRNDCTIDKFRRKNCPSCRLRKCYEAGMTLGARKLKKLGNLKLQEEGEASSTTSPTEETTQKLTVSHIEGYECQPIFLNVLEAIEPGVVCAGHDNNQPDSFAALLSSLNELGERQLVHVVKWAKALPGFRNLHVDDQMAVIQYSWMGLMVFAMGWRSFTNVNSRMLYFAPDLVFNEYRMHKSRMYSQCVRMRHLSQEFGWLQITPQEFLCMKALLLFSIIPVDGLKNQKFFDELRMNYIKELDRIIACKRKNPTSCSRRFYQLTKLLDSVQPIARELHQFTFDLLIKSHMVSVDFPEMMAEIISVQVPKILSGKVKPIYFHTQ
In short: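 Fluorescence from a beta-lactamase FRET substrate (LiveBLAzer B/G, 2 h, room temperature) measured inhibition of R1881-stimulated signaling in GeneBLAzer AR-UAS-bla HEK293 cells exposed to compound for 16 h at 37C.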

[18] = biological target: Androgen receptor (Homo sapiens) (UniProt P10275); test: qHTS assay to identify small molecule agonists of the androgen receptor (AR) signaling pathway (AID 743036; active = well fitted activation curve with a large enough effect in the signal ratio in the repeat runs, with a control signal flat, not every such curve was filed as active; the % refers to the signal ratio)
In short: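 Activation was read as beta-lactamase FRET signal from LiveBLAzer B/G substrate, added for 2 h at room temperature. Before that, GeneBLAzer AR-UAS-bla GripTite (HEK293) cells had 16 h compound exposure at 37C.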

[19] = biological target: Androgen receptor (Homo sapiens) (UniProt P10275); test: qHTS assay to identify small molecule agonists of the androgen receptor (AR) signaling pathway using the MDA cell line (AID 743040; also: nearly all actives have a fitted effect of over 20% in size)
In short: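 Luminescence from ONE-Glo, read after 30 min at room temperature, reflects MMTV-driven luciferase in MDA-kb2 cells (AR- and GR-responsive). Treatment lasted 16 h at 37C, 0% CO2.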

[20] = biological target: Androgen receptor (Homo sapiens) (UniProt P10275); test: qHTS assay to identify small molecule antagonists of the androgen receptor (AR) signaling pathway using the MDA cell line (AID 743042; also: nearly all actives have a fitted effect of over 55% in size)
In short: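 MDA-kb2 cells (human breast carcinoma, stably carrying an MMTV-luciferase reporter responsive to AR and GR) were plated at 3,000 cells/well and preincubated 5 hr at 37C, then given compound plus R1881 agonist for 16 h. ONE-Glo luminescence was read.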
% is scaled to controls: 0 for no effect and ±100 for the full control effect.

CCC1(CC)C(=O)C=CNC1=O
inactive: outcome [1] | outcome [2] | outcome [3] | outcome [4] | outcome [5] | outcome [6] | outcome [7] | outcome [8] | Potency [9] | Potency [10] | Potency [11] | Potency [12] | Potency [13] | Potency [14]

C(COCC1CO1)OCC1CO1 (stereo not drawn)
inactive: outcome [1] | outcome [2] | outcome [3] | outcome [4] | outcome [5] | outcome [6] | outcome [7] | outcome [8] | Potency [9] | Potency [10] | Potency [11] | Potency [15] | Potency [16]
active: Potency [12] 6.86 µM | Potency [13] 1.54 µM | Potency [14] 8.63 µM

CC#Cc1cc(C)nc(Nc2ccccc2)n1
active: Potency [10] 54.9 µM | Potency [12] 54.4 µM | Potency [13] 61.1 µM | Potency [14] 54.4 µM
inactive: outcome [1] | outcome [2] | outcome [3] | outcome [4] | outcome [5] | outcome [6] | outcome [7] | outcome [8] | Potency [9] | Potency [11] | Potency [16]

C=C(C)[C@H]1CN[C@H](C(=O)O)[C@H]1CC(=O)O
inactive: outcome [1] | outcome [2] | outcome [3] | outcome [4] | outcome [5] | outcome [6] | outcome [7] | outcome [8] | Potency [9] | Potency [10] | Potency [11] | Potency [15] | Potency [16]

N#CN=C1SCCN1Cc1ccc(Cl)nc1
inactive: outcome [1] | outcome [2] | outcome [3] | outcome [4] | outcome [5] | outcome [6] | outcome [7] | outcome [8] | Potency [9] | Potency [10] | Potency [11] | Potency [12] | Potency [13] | Potency [15] | Potency [16]

CNC(=O)Oc1cc(C)c(N(C)C)c(C)c1
inactive: outcome [1] | outcome [2] | outcome [3] | outcome [4] | outcome [5] | outcome [6] | outcome [7] | outcome [8] | Potency [9] | Potency [10] | Potency [11] | Potency [15] | Potency [16]

COP(=O)(O)OC
inactive: outcome [1] | outcome [2] | outcome [3] | outcome [4] | outcome [5] | outcome [6] | outcome [7] | outcome [8] | Potency [9] | Potency [10] | Potency [11] | Potency [12] | Potency [13] | Potency [14] | Potency [15] | Potency [17] | outcome [18] | outcome [19] | Potency [16] | Potency [20]

C[C@@H](N)[C@@H](O)c1ccccc1
inactive: fluorescence, % of fluorescein [1] 0.072% [at 18.6 µM] | fluorescence, % of fluorescent control [2] -0.0641% [at 18.6 µM] | activity change [3] -0.0136% [at 18.6 µM] | fluorescence, % of fluorescent control [4] 0.0965% [at 18.6 µM] | fluorescence, % of Rose Bengal [5] 0.843% [at 18.6 µM] | fluorescence, % of fluorescent control [6] -0.105% [at 18.6 µM] | fluorescence, % of fluorescein control [7] 0.0244% [at 18.6 µM] | fluorescence, % of fluorescent control [8] -0.0421% [at 18.6 µM] | Potency [9] | Potency [10] | Potency [11] | Potency [15] | Potency [16]

Clc1cc2c(cc1Cl)Oc1cc(Cl)c(Cl)cc1O2
inactive: fluorescence, % of fluorescein [1] 0.0035% [at 0.37 µM] | fluorescence, % of fluorescent control [2] -0.0164% [at 0.37 µM] | activity change [3] -0.0409% [at 0.37 µM] | fluorescence, % of fluorescent control [4] 0.0291% [at 0.37 µM] | fluorescence, % of Rose Bengal [5] -0.248% [at 0.37 µM] | fluorescence, % of fluorescent control [6] -0.0614% [at 0.37 µM] | fluorescence, % of fluorescein control [7] -0.0284% [at 0.37 µM] | fluorescence, % of fluorescent control [8] -0.0066% [at 0.37 µM] | activation [9] -3.18% [at 0.28 µM] | activity change, negative = inhibition [10] -20.7% [at 0.284 µM] | viability change, negative = cytotoxic [11] -0.875% [at 0.284 µM] | activity change, negative = cytotoxicity [12] 0.129% [at 0.343 µM] | activity, negative = cytotoxicity [13] 4.17% [at 0.343 µM] | activity change, negative = cytotoxicity [14] 7.26% [at 0.345 µM] | activity change, negative = cytotoxicity [15] -3.41% [at 0.284 µM] | activity change, negative = inhibition [17] -2.78% [at 0.284 µM] | activation [18] -3.9% [at 0.28 µM] | activity change [19] 5.01% [at 0.341 µM] | viability change, negative = cytotoxic [16] -3.89% [at 0.341 µM] | activity change, negative = inhibition [20] -2.57% [at 0.341 µM]

S=C=S
inactive: outcome [1] | outcome [2] | outcome [3] | outcome [4] | outcome [5] | outcome [6] | outcome [7] | outcome [8] | Potency [9] | Potency [10] | Potency [11] | Potency [12] | Potency [13] | Potency [14] | Potency [16]

O=C(Cl)/C=C/C(=O)Cl
inactive: outcome [1] | outcome [2] | outcome [3] | outcome [4] | outcome [5] | outcome [6] | outcome [7] | outcome [8] | Potency [9] | Potency [10] | Potency [11] | Potency [12] | Potency [14] | outcome [18] | outcome [19] | Potency [16] | Potency [20]

Oc1ccc(Cc2ccc(O)cc2)cc1
inactive: outcome [1] | outcome [2] | outcome [3] | outcome [4] | outcome [5] | outcome [6] | outcome [7] | outcome [8] | Potency [9] | Potency [10] | Potency [11] | Potency [12] | Potency [13] | Potency [14] | Potency [15] | Potency [16]

CC1=C2[C@H]3OC(=O)[C@@H](C)[C@@H]3CC[C@@]2(C)C=CC1=O
inactive: outcome [1] | outcome [2] | outcome [3] | outcome [4] | outcome [5] | outcome [6] | outcome [7] | outcome [8] | Potency [9] | Potency [10] | Potency [11] | Potency [12] | Potency [14] | Potency [15] | Potency [16]

O=CCCl
active: Potency [12] 19.3 µM | Potency [13] 0.217 µM | Potency [14] 27.3 µM
inactive: outcome [1] | outcome [2] | outcome [3] | outcome [4] | outcome [5] | outcome [6] | outcome [7] | outcome [8] | Potency [9] | Potency [10] | Potency [11] | Potency [15] | Potency [16]

CCOP(=S)(OCC)Oc1ccc(Cl)cc1Cl
inactive: outcome [1] | outcome [2] | outcome [3] | outcome [4] | outcome [5] | outcome [6] | outcome [7] | outcome [8] | Potency [9] | Potency [10] | Potency [11] | Potency [13] | Potency [14] | Potency [15] | Potency [16]

c1cncc([C@@H]2CCCCN2)c1
inactive: outcome [1] | outcome [2] | outcome [3] | outcome [4] | outcome [5] | outcome [6] | outcome [7] | outcome [8] | Potency [9] | Potency [10] | Potency [11] | Potency [12] | Potency [14] | Potency [15] | Potency [16]
